ssDAF-12 act – S. stercoralis DAF-12 nuclear receptor activators, primary screen, cell-based, luminescence, HEK293, GRIP1 co-expression, lit1-tk-luc | HEK293 ssDAF-12/GRIP1 lit1-tk-luc reporter; % of 3 µM dafachronic acid response | activation, % at 6.8 µM | hit rate 1% among 370,000;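 active = activation above the mean over all tested compounds plus 3 SD, cut at about 0.9% in these data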;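 also: 0% = DMSO-only wells and 100% = 3 µM delta7-dafachronic acid wells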
hcDAF-12 act – H. contortus DAF-12 nuclear receptor activators, primary screen, cell-based, luminescence, HEK293, lit1-tk-luc reporter | hit rate 1.4% among 370,000 | HEK293 hcDAF-12 lit1-tk-luc reporter; 0% DMSO, 100% Δ7-dafachronic acid | AID 652067, 2013 | activation, % at 6.8 µM;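 active = activation above the mean of all tested compounds plus 3 SD, cut at about 5.5% in these data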;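 also: 100% = response to 3 µM Δ7-dafachronic acid high control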
hgDAF12 agonist – H. glycines DAF-12 receptor agonists, primary screen, cell-based, luminescence, HEK293, GAL4 fusion, UAS-luciferase; HEK293 GAL4-hgDAF12 UAS-luciferase reporter, agonist luminescence; normalized to butyrate control; activation, % at 6.8 µM; hit rate 1.8% among 370,000;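 active = activation above a cutoff set at the mean of all screened compounds plus 3 SD, cut at about 10% in these data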;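 also: 0% = DMSO wells and 100% = sodium butyrate wells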
DAX1 inh-1 – DAX1 (NR0B1) inhibitors, primary screen, cell-based, HEK293, Gal4-DAX1, luciferase luminescence; inhibition, % at 6.75 µM; HEK293 Gal4-DAX1 luciferase reporter; hit rate 0.99% among 340,000;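 active = inhibition above the mean over all tested compounds plus 3 SD, cut at about 4.2% in these data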;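 also: 0% = DAX1-transfected cells with DMSO and 100% = empty-vector control cells with DMSO; inhibition shows as a rise in luminescence from relieved DAX1 repression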
Target sequence (P51843 207-470 limits assumed): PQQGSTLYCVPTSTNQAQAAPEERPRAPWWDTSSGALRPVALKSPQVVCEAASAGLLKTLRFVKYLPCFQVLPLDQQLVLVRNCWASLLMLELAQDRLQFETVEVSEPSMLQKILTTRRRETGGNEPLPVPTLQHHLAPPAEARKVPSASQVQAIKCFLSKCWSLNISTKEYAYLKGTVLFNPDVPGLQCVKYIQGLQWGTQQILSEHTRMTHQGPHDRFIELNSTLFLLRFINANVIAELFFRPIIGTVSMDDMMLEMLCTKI
DAX1 inh-2 – DAX1 (NR0B1) inhibitors on StAR promoter, primary screen, cell-based, luminescence, SF-1 (NR5A1), full-length DAX-1. HEK293T StAR-luciferase reporter, SF-1/DAX-1 repression relief. inhibition, % at 6.8 µM. hit rate 1.1% among 370,000. AID 652010, 2013;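 active = inhibition above the mean over all tested compounds plus 3 SD, cut at about 3.6% in these data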;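 also: 0% = DAX-1 cells with DMSO and 100% = cells lacking DAX-1 with DMSO; higher inhibition means more luminescence from relief of DAX-1 repression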
SMARCA2 activ – SMARCA2 (BRM) function activators, primary screen, cell-based, luminescence, high throughput | MG213 cells, MMTV-luciferase reporter, dexamethasone, overnight | activation, % at 9.1 µM | hit rate 1% among 370,000 | AID 652017, 2013; in the data active = activation above about 7.8%;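 also: 0% = vehicle wells and 100% = reference activator wells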
SMARCA2 act conf – SMARCA2 (BRM) function activators, confirmation, cell-based, luminescence, triplicate; shares compounds with SMARCA2 activ; MG213 cells, MMTV-luciferase with dexamethasone, overnight; MG213 cells expressing E1A, Rb sequestered; DMSO wells 0%, reference activator 100%; activation, % at 9.1 µM; hit rate 30% among 3,500; AID 652260, 2013;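 active = activation above its plate's cutoff, the mean activation of tested wells plus 3 SD, cut at about 7.9% in these data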
VP16 Luc act – GAL4-VP16 luciferase reporter activation, counter-screen for SMARCA2 (BRM) activator project, cell-based, pG5luc, luminescence, high throughput | shares compounds with SMARCA2 activ | HEK293 GAL4-VP16 pG5luc reporter; scaled: DMSO wells 0%, SAHA wells 100% | activation, % at 9.1 µM | hit rate 41% among 3,500;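 active = activation above the solvent-only control well mean plus 3 SD, averaged across control plates, cut at about 5.2% in these data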
The depositor's hits bear a star; x = no result given. Most compounds without a hit are left out; they make up all but 4.8% or so of the library.

SMILES	ssDAF-12 act	hcDAF-12 act	hgDAF12 agonist	DAX1 inh-1	DAX1 inh-2	SMARCA2 activ	SMARCA2 act conf	VP16 Luc act
COc1ccc(C)cc1NC(=O)ON=C1CCCCC1	-1	0	2	x	0	-1	x	x
CC(=O)c1cccc(NC(=O)CSc2nc3ccccc3c(=O)n2CCCN2CCOCC2)c1	-1	-2	0	0	-2	-2	x	x
CN1CCN(S(=O)(=O)c2ccc(NC(=O)c3ccc(Br)o3)cc2)CC1	-1	0	2	1	0	8.2*	4	1
O=C(c1cc(COc2cccc3cnccc23)on1)N1CCCC(CCCO)C1 (configuration not stated)	-2	-5	-8	-2	-9	-4	x	x
COc1cccc(N2CCN(C(=O)CCn3nnc4ccccc43)CC2)c1	-1	-2	2	x	-1	9.4*	7	1
COc1ccc(/C=N/NC(=O)CNC(=O)c2cccs2)cc1	-1	-2	1	0	-1	-1	x	x
O=C1c2ccccc2-c2c1c1ccccc1c(=O)n2CCO	0	-1	-3	-4	-4	16*	14*	7.7*
Cn1cc([N+](=O)[O-])c(C(=O)Nc2ccc(-c3nc4ccccc4[nH]3)cc2)n1	0	2	6	-1	1	9.8*	11*	7.6*
FC(F)(F)c1cccc(-c2noc(CN3CCOCC3)n2)c1	0	-3	0	2	0	-1	x	x
O=C1OC(/C(=C\Nc2cc(Cl)ccc2O)[N+](=O)[O-])c2ccccc21 (configuration not stated)	-1	-3	-3	-1	-2	33*	5	-1
O=C(N/N=C/c1ccc2c(c1)OCO2)c1ccc2c(c1)OCCO2	-1	1	13*	1	1	10*	4	5
COc1ccc(/C=N/NC(=O)OC(C)(C)C)cc1OC	-1	3	1	2	0	8.4*	-1	1
COc1ccc(OCCC(=O)OCC(=O)NCc2ccccc2)cc1	-1	0	-1	3	0	9.8*	-1	2
CC(C)CC(=O)Nc1ccnn1C1CCN(C(=O)c2ccc(Cl)cc2F)CC1	-1	-2	-1	0	1	-1	x	x
CCOc1ccc(OCc2ccc(C(=O)Nc3ccc(Cl)cn3)o2)cc1	-1	0	1	0	0	10*	4	3
O=C(COC(=O)c1ccccc1)NC1CCCC1	-1	-1	0	2	0	10*	4	2
CCCCN1CC[C@H]2C=CC[C@@H](C(=O)N3CCN(c4ccccc4)CC3)[C@H]2C1=O	-1	-1	2	0	0	0	x	x
COc1ccc(N(CC(=O)NCCc2ccccc2)C(=O)CCC(=O)Nc2ccccn2)cc1	-1	1	1	-1	0	1	x	x
